16 compounds from PubChem BioAssay (NCI) can be followed below.

Holding throughout (assay): NCI-60 one-dose screen, 48 h (100 = growth as untreated, 0 = no growth, -100 = all killed)
Common to all, as to settings: 10 µM unless noted

The test system of assay [1] is SK-MEL-2 melanoma.
Assay [2] deals with EKVX NSCLC.
Assay [3] concerns SN12C renal.
In assay [4] the test system is UO-31 renal.
The test system of assay [5] is TK-10 renal.
For assay [6], the system named is ACHN renal.
In assay [7] the test system is CAKI-1 renal.
Assay [8] deals with A498 renal.
For assay [9], the system named is CCRF-CEM leukemia.
For assay [10], the system named is MOLT-4 leukemia.

The panel holds about 83,000 compounds, 20% with a hit somewhere; the sample as a whole holds those more often.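 Compound tested at a single concentration for 48 hours in 96-well plates; a percent growth value below 10 was scored as active.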 A number with no mark means an inactive call. Calls of active or inactive are those of the source.

Regarding `Nc1c2c(nc3ccc(Cl)cc13)CC(c1ccccc1)CC2=O` (stereo unspecified), the growth in [1] was 59%; in assay [2], 40.3%; in [3] it was 61.3%; in assay [4], 57.8%; in assay [5], 79.6%; in [6] it was 47.9%. The growth in assay [7] is 44.5%; in [8], 49.3%; in assay [9] it was 43.9%; in [10] it was 51%.

Regarding `O=S(=O)(NCCNc1cc(-c2cn(-c3ccccc3)nc2-c2cccc(O)c2)ccn1)c1ccccc1`, the growth in [1] is 66.3%; in assay [2], 73.1%; in assay [3] it was 63.4%; in assay [4], 37.4%; in assay [5] it was 67.1%; in [6], 57.8%. Also, the growth in assay [7] is 60.8%; in assay [8], 70.5%; in [9], 27.6%; in assay [10], 25.1%.

In the case of `Cc1cc(Cl)nc(N(CCNc2ccnc3cc(Cl)ccc23)Cc2ccco2)n1`, the growth in assay [1] is 55.8%; in assay [2] it was 63.6%; in [3], 33.5%; in [4], -33.5% (active); in [5], 64%; in assay [6] it was 17.7%. For the same compound, the growth is 70.2% in [8], 8.24% (active) in assay [9] and 6.36% (active) in assay [10].

In the case of `COc1ccc2c(c1)c(-c1nc(-c3c[nH]c4ncccc34)cs1)cn2CCNC(=O)OC(C)(C)C`, the growth in [1] was 86.6%; in assay [2] it was 55.6%; in [3], 84.8%; in assay [4], 49.3%; in [5], 89.2%; in assay [6], 67.9%. The figures for the growth in assay [8], in [9] and in assay [10] were 85.3%, 48.2% and 55.7%, respectively.

Consider `CC/C=C\C[C@H]1CC=C2C(=O)C=C[C@@H]2CC=CCCCC(=O)O[C@@H](CCCCC)CC=C2C(=O)C=C[C@@H]2CC=CCCCC(=O)O[C@@H](CCCCC)CC=C2C(=O)C=C[C@@H]2CC=CCCCC(=O)O[C@@H](CCCCC)CC=C2C(=O)C=C[C@@H]2CC=CCCCC(=O)O1`, for which the growth in [1] was -5.92% [7.9 µM] (active); in assay [2], 63.7% [7.9 µM]; in assay [3], -10.5% [7.9 µM] (active); in assay [4], 9.76% [7.9 µM] (active); in [5] it was 57.5% [7.9 µM]; in assay [6], 19.6% [7.9 µM]. Moreover, the growth in assay [8] is 73.1% [7.9 µM]; in assay [9], 9.35% [7.9 µM] (active); in assay [10], 4.01% [7.9 µM] (active).

With `Cn1cc(-c2csc(-c3cn(CCCN4CCCCC4)c4ccc(Br)cc34)n2)c2cccnc21`, the growth in assay [1] was 37%; in [2], 49.6%; in assay [3], -31.3% (active); in assay [4], -93.9% (active); in assay [5], 26.7%; in assay [6], -61.1% (active). For the same compound, the growth in [8] is 79.1%; in assay [9], -23.8% (active); in assay [10] it was -46.3% (active).

For `Cc1cc(Cl)nc(N(CCCNc2ccnc3cc(Cl)ccc23)Cc2ccco2)n1`, the growth was 39.4% in [1]; 24.1% in [2]; 26.6% in assay [3]; 10.9% in assay [4]; 41.7% in assay [5]; 28.4% in assay [6]. In addition, the growth was 38.1% in assay [8], 20.6% in assay [9] and -1.04% (active) in [10].

Take `COc1ccc(C2C(C#N)=C(N)Oc3c2sc2c(F)cccc32)cc1` (stereo unspecified): the growth in assay [1] was 19.8%; in assay [2] it was 50.3%; in assay [3], 39.7%; in assay [4] it was 37.6%; in [5], 56.6%; in assay [6], 42.9%. The growth was 41.4% in assay [8], 14.9% in assay [9] and 8.8% (active) in assay [10].

For `Cc1cc(N2CCCCC2)nc(N(CCCNc2ccnc3cc(Cl)ccc23)Cc2ccco2)n1`, the growth is 44.8% in assay [1]; 39.4% in assay [2]; 36.3% in assay [3]; 15.6% in [4]; 63.2% in [5]; 38.8% in assay [6]. Further, the growth is 46.5% in [8], 19.5% in assay [9] and 6.82% (active) in [10].

`O=C(N/N=C/c1ccccc1SSc1ccccc1/C=N/NC(=O)c1ccccc1)c1ccccc1`: the growth in assay [1] is 24.8%; in assay [2] it was 25.8%; in [3] it was 43.4%; in assay [4], 18.6%; in assay [5] it was 31.8%; in assay [6], 15.4%. Further, the growth in [8] is 75.8%; in [9] it was 16%; in assay [10], 10.8%.

With `O=C1CCCC=CC[C@H]2C=C(Cl)C(=O)C2=CC[C@H](CCCCC(F)(F)F)OC(=O)CCCC=CC[C@H]2C=C(Cl)C(=O)C2=CC[C@H](CCCCC(F)(F)F)OC(=O)CCCC=CC[C@H]2C=C(Cl)C(=O)C2=CC[C@H](CCCCC(F)(F)F)O1`, the growth in assay [1] is 90.1% [6.25 µM]; in assay [2] it was 98.4% [6.25 µM]; in assay [3], 56.3% [6.25 µM]; in assay [4] it was 78.9% [6.25 µM]; in assay [5] it was 148% [6.25 µM]; in assay [6], 71.2% [6.25 µM]. Also, the growth in [8] was 101% [6.25 µM]; in assay [9], 8.35% [6.25 µM] (active); in assay [10], 15.2% [6.25 µM].

In the case of `O=C1Nc2ccccc2/C1=C/c1cn(CCCn2c3ccccc3c(=O)c3ccccc32)c2ccccc12`, the growth is 84.4% in [1]; 60.3% in [2]; 92% in assay [3]; 44.6% in [4]; 140% in [5]; 89% in assay [6]. Besides, the growth in assay [8] was 112%; in assay [9], 98.4%; in [10], 77.7%.

As for `N#CC1=C(N)Oc2c(sc3c(F)cccc23)C1c1ccc(Cl)cc1` (stereo unspecified), the growth is -3.89% (active) in assay [1]; 51.4% in assay [2]; 36.2% in assay [3]; 41.7% in assay [4]; 78.4% in [5]; 42% in assay [6]. The growth in assay [8] was 46.6%; in assay [9], 15.1%; in assay [10], 8.38% (active).

For the compound `Clc1ccc2c(NCCNc3nc(-c4ccccc4)cc(-c4ccccc4)n3)ccnc2c1`, the growth was -10.9% (active) in [1]; 18.6% in [2]; -74.4% (active) in [3]; -94.3% (active) in assay [4]; -8.38% (active) in [5]; -97.2% (active) in [6]. For the same compound, the growth was 93% in assay [8], -9.52% (active) in assay [9] and -32.2% (active) in [10].

Consider `Cc1cc(N(CCCNc2ccnc3cc(Cl)ccc23)Cc2ccco2)nc(Cl)n1`, for which the growth in assay [1] is 65.4%; in assay [2], 43.5%; in [3], 58.8%; in assay [4], 36.7%; in assay [5] it was 62.6%; in assay [6] it was 64.8%. Besides, the growth was 46.1% in assay [8], 67.3% in assay [9] and 43.4% in assay [10].

Consider `Cc1cc(N2CCCCC2)nc(N(CCNc2ccnc3cc(Cl)ccc23)Cc2ccco2)n1`, for which the growth in [1] was 76.4%; in assay [2], 64.8%; in [3], 24%; in [4], 40.6%; in assay [5], 68.5%; in [6] it was 27.8%. Besides, the growth in assay [8] was 61.3%; in assay [9], 10.2%; in assay [10], 0.376% (active).
